Among the data in ChEMBL document CHEMBL4513216, “Probing the Open Global Health Chemical Diversity Library for Multistage-Active Starting Points for Next-Generation Antimalarials” (ACS Infect Dis, 2020) are INHIBITION values, retold here.

Among all 69,000 compounds or so, about 8,600 (12%) showed an effect of 50% or more. Shown is part of a subset that was picked to be rich in strong results.

This assay deals with Plasmodium berghei. Description: Screen against P. berghei liver stage (PbLuc), transformed with Luciferase, at 10uM. It counts as functional, HepG2. The conditions noted are these: tested at 10 uM.
Regarding `COC(=O)c1cccc(CNC(=O)NCCC(F)(F)F)c1`, the INHIBITION came out at 41.4%.
For `CNC(=O)C1Cc2ccccc2CN1C(=O)CC(C)C` (centres undefined) the value was -47%; for `C=Cc1ccc(C(=O)N2CCCC(Nc3ccccc3)C2)cc1` (centres undefined), 50.3%; for `CO[C@@H]1CCN(Cc2cccs2)[C@@H]2CN(Cc3ccncc3)C[C@@H]21`, 46.4%.
Take `Cn1ncc(NCc2cc(F)cc(F)c2)c(Cl)c1=O`: the INHIBITION is 8.48%.
Consider `COc1c(CNC2CCc3c(F)cccc32)c(C)nn1C` (centres undefined), for which the INHIBITION was -16%.
To `Cc1n[nH]c(C)c1CCC(=O)NCC1CCOc2ccccc2C1` (centres undefined) belongs 49.9%; to `COc1ccc(CN2CCN(Cc3nccn3C)C(C)C2)cc1F` (centres undefined), -85.6%.
On to `CCc1ccc(C(C)NC(=O)CCc2nc(-c3nnc[nH]3)no2)cc1` (centres undefined), for which the INHIBITION worked out at 38.8%.
For `CCN(Cc1ccoc1)C(=O)c1ccc(C)c(S(N)(=O)=O)c1` the value was -2.97%.
To `CCO[C@H]1CC[C@H]2[C@H]1OCCN2C(=O)COc1ccccc1` belongs 34.9%.
Regarding `O=C(CCc1cc2n(n1)CCN(Cc1ccncc1)C2)N1CCCC1`, the INHIBITION was determined as 33.5%.
For `Cc1ccc(-c2ccc(C3CNCCO3)nc2)cc1` (centres undefined) the value was 91.6%.
For `COc1ccc(OCCN2CCC(N3CCNC3=O)CC2)cc1` the value was 87.25%; for `COc1cccc(CNCC2CCN(CC(C)O)CC2)c1OC` (centres undefined), 7.85%.
In the case of `Cc1cc(CNC(=O)NCc2ccccc2N2CCOCC2)no1`, the INHIBITION is 52.4%.
For `CN(C)C1CCN(C(=O)c2ccnn2-c2ccc3ccccn23)CC1` the value was 4.98%.
To `CC1(C)CC(N(Cc2cccnc2)Cc2cccc(F)c2)CC(C)(C)N1` belongs 75.3%; to `CC(C)N1CCN(C(=O)c2ccccc2NCc2cccnc2)CC1`, -9.31%.
For `O=C(Nc1cccc(C(=O)OCC2CCCN2)c1)c1ccoc1` (centres undefined) the value was -97.2%.
Consider `CCN(C)S(=O)(=O)N1CCC(C(O)c2ccc(F)cc2)CC1` (centres undefined), for which the INHIBITION was 51.1%.
For `Cc1ccc2nc(-c3nc4c([nH]3)CCCNC4=O)cn2c1` the value was -87.9%.
To `O=C(CCn1c(C(F)F)cc2cccnc21)NC1CC1` belongs 22%; to `CC(=O)N1N=C(c2ccco2)OC1C(=O)N(CC(C)C)CC(C)C` (centres undefined), -33%.
To `O=C(c1cccc(O)n1)N1CCC(O)(CN2CCC(F)(F)CC2)C1` (centres undefined) belongs -21.6%; to `CN(C(=O)NCc1nccn1CCc1ccccc1)C1CCC1`, -4.63%.
`Cc1cccc(CN2Cc3[nH]nc(COc4cccnc4)c3C2)n1`: the INHIBITION was 34.9%.
For `Cn1nc(C(=O)NC2CC2)cc1NC(=O)C1CC1` the value was 75.3%; for `O=C(c1ccccc1F)N1CCOC(c2nc(-c3ncccn3)no2)C1` (centres undefined), 18.9%.
With `Cc1cnn(CC2CCCN2C(=O)c2ccc(F)cc2Cl)c1` (centres undefined), the INHIBITION is given as -81.1%.
On to `N#Cc1nccnc1N1CCC(COCc2ccccc2)C1` (centres undefined), for which the INHIBITION was determined as 20.8%.
To `CCCN1CCC(CNC(=O)N2CCCC2c2c(C)n[nH]c2C)CC1` (centres undefined) belongs 24.3%; to `CCN1CCOC(CNCc2cnc(N(CC)CC)s2)C1` (centres undefined), -81.1%; to `CC[C@@H]1N(Cc2ccc(F)cc2)CCC[C@]12CCC(=O)N2CCOC`, -69.5%.
Regarding `O=C(C1CC(F)(F)C1)N1C[C@@H]2CN(Cc3ccoc3)CCO[C@@H]2C1`, the INHIBITION was -35.1%.
As to `CC(CC(=O)c1ccco1)NC(=O)c1ccccn1` (centres undefined), the INHIBITION is reported as 42.1%.
To `Cc1ncc(-c2ccncc2)c(C2CCN(C(=O)c3ccno3)CC2)n1` belongs 24.05%; to `CC(C)N1CCC(c2ccnc3c(C(=O)N4CCOCC4)ncn23)CC1`, 12.7%; to `CC1CCN(C(=O)CSCCN2CCOCC2)CC1`, 85.6%.
Turning to `Cc1nc(-c2ccc(Cl)s2)sc1C(=O)NC(C)(C)C(N)=O`, the INHIBITION came to -39.95%.
For `COc1ccccc1OC1CCN(c2nc(N)nc3[nH]cnc23)CC1` the value was -18.8%; for `CCNC(=O)[C@@H]1C[C@H](N)CN1C(=O)Cc1cc(C)ccc1C`, -1.91%.
Turning to `Cc1ccnc(C(=O)N2C[C@@H]3CN(S(C)(=O)=O)CCO[C@@H]3C2)c1`, the INHIBITION is on record as 48.2%.
For `O=C(Nc1cccc2c1CCCC2)c1cccnc1N1CCCNCC1` the value was 53%.
To `CNC(=O)c1cnc2n1CCN(Cc1cccnc1)C2` belongs 49.1%; to `c1cnc(N2CCOCC3(CCCN(Cc4cccs4)C3)C2)nc1` (centres undefined), 67.2%; to `c1cc2c(cc1C1(CNC3=NCCN3)CCCC1)OCCO2`, 27.6%.
For `COCCN1CCC2(CC1)CCN(Cc1ccccn1)CC2` the value was -67.6%; for `CC(NCc1cc2cc(F)ccc2o1)c1nnc2n1CCCC2` (centres undefined), 35%; for `Cc1cc(C(=O)NCc2ccnc(N3CCOCC3)c2)c(C)s1`, 4.65%.
As to `c1ccc(O[C@H]2CO[C@@]3(CCCN(Cc4nccs4)C3)C2)nc1`, the INHIBITION is 49.7%.
To `Cc1cccc(CN2CC[C@@H]3[C@@H]2CCN3C(=O)Cc2cccs2)n1` belongs 42.1%; to `Cc1cccc(NC(C)C(=O)Nc2nccs2)c1` (centres undefined), 79.8%; to `Cn1cc(N2CC3(CCN(Cc4ccccc4)CC3)OCC2=O)cn1`, 14.1%.
For `Fc1ccc(CN2CCCn3cnc(COCC4CC4)c3C2)cc1` the value was 45.8%; for `COCCn1c(-c2cccc(OC)c2)cnc1NC(=O)NCC(C)C`, 25.1%; for `Cc1nc(C(=O)N2CCC(c3nnc(Cn4ccnc4)n3C)CC2)cs1`, -19.5%.
For `COc1cccc2cc(CNC(=O)N3CCC(N4CCCC4)C3)oc12` (centres undefined) the value was 54.4%.
For the compound `Cc1ccc(N2CCCN(C(=O)c3cn(C)c4ccccc34)CC2)nn1`, the INHIBITION amounted to 87.2%.
To `Cc1ccc(C(=O)N2CCN(Cc3ccsc3)CC2)n1C` belongs 9.32%; to `CCc1noc(CN(C)Cc2cc(Br)ccc2OC)n1`, 30.9%; to `Cc1nc2c(c(NCCNC(=O)C(C)C)n1)Cc1ccccc1OC2`, -0.55%.
For `CCOCCCC(=O)NCCC(=O)N1CCN(c2ccccn2)CC1`, the INHIBITION is -39.5%.
Turning to `CNc1cncc(C2CCCN2Cc2ccnc(C)n2)n1` (centres undefined), the INHIBITION is on record as 48.6%.
In the case of `CC(C)c1nnc2n1CCN(C(=O)c1cnc(C3CC3)s1)C2`, the INHIBITION is listed as 43.1%.
To `CCCN1CCC(CC(=O)N(C)CC(=O)c2ccc(O)cc2)CC1` belongs 56.1%; to `CCNC(=O)Cc1n[nH]c(-c2cncc(Br)c2)n1`, 39.3%; to `CCc1nnc2n1CCN(C(=O)c1ccccc1OCC1CC1)C2`, 7.21%.
For `CNc1cc(N2CCCC2CNCc2cccc(C(N)=O)c2)ncn1` (centres undefined) the value was 39.5%; for `COC(=O)CNC(=O)CCc1cc(Cl)cs1`, 36.3%; for `CCn1cnnc1C1CCN(C(=O)c2cnc3ccccc3n2)CC1`, 21.3%.
Regarding `COC(=O)c1cnc2c(c(C)nn2C)c1OC`, the INHIBITION came out at 66.8%.
As for `CC(C)SCCn1ccc2[nH]c(=O)c(C#N)cc2c1=O`, the INHIBITION is reported as 23.5%.
For `COC(=O)c1ccc(N2CCN(C(=O)c3ccn(C)c(=O)c3)CC2)cc1` the value was 54.5%; for `CCN1CCC2(CC1)OCCN2C(=O)c1cc(Cl)c(OC)c(Cl)c1`, 59.5%.
For `CC(O)c1cn(C2CCN(C(=O)C3(C)CCCCC3)CC2)nn1` (centres undefined) the value was 10.3%; for `Cc1nnc(SCCC(=O)N(C)Cc2c(F)cccc2Cl)[nH]1`, -1.25%; for `CC(NCCCN1CCCN(C)CC1)C(C)(C)C` (centres undefined), 26%.
For `Cc1nnc(N2CCCC3(CN(Cc4cnn(C)c4)CCO3)C2)o1` (centres undefined) the value was 41.2%; for `COc1ccc(-c2nc(CCNC(=O)NC3CCC(O)CC3)co2)cc1` (centres undefined), 50.6%; for `CCOCC(=O)NC(C)c1cc(C)ccc1C` (centres undefined), 30.5%.
As to `Cn1cc(CN2CCOCC3(C2)CN(c2ccccc2)C(=O)CO3)cn1` (centres undefined), the INHIBITION is recorded as 17.1%.
For the compound `CO[C@@H]1CC[C@@H](N(C)C(=O)c2cn3cc(C)ccc3n2)[C@H]1O`, the INHIBITION is -2.65%.
To `Cc1cc(CNC(=O)CN2CCCC(Cn3cncn3)C2)ccc1F` (centres undefined) belongs 25.6%.
For the compound `CN(C)CCO[C@H]1C[C@@H](O)C12CCN(c1nccc3ccccc13)CC2`, the INHIBITION amounted to -3.58%.
Consider `Cc1cccc(SC2CCN(Cc3nc(CC4CC4)no3)CC2)c1`, for which the INHIBITION was 11.9%.
For `Cc1nnc(C(C)N2CCN(Cc3ccc(C(F)(F)F)cc3)CC2)o1` (centres undefined) the value was -43.5%; for `CCCN1CCC(CC(=O)NCc2cc(O)ncn2)CC1`, 28.7%.
Turning to `CC(=O)N1CCCC2(C1)CN(c1nncs1)CCO2` (centres undefined), the INHIBITION is 34%.
To `COc1cc2c(cc1CCC(=O)O)CCC2` belongs -5.7%; to `Cc1cccc(C2(NC(=O)CCN3C(=O)CCC3=O)CCCC2)c1`, 28.7%.
For `COCCn1nc(C(=O)N(C)Cc2ccc3ccccc3c2)ccc1=O` the value was 43.4%; for `CN1CCC(C)(CNC(=O)c2ccc(SCc3cccnc3)cc2)CC1`, 34%.
To `CN(C(=O)CSc1ncc[nH]1)c1ccccc1` belongs 49.6%.
As to `CN(C)c1ccc(CNC(=O)c2ccc(Cl)cc2F)cc1`, the INHIBITION is listed as 14.2%.
To `CC(C)(C)c1n[nH]c(C2CN(CCc3ccncc3)CCO2)n1` (centres undefined) belongs 57.5%; to `CN1CCO[C@@H]2CN(S(=O)(=O)c3ccccc3F)CC[C@@H]2C1`, 21.7%.
For `O=C1CC(c2ccc(O)cc2)c2c(c(C(=O)O)cn2-c2ccccc2)N1` (centres undefined) the value was 25.2%; for `O=C(c1ccoc1)N1CCOC2(COCCN(CC3CC3)C2)C1` (centres undefined), 71.3%; for `CN(CC(=O)NCC(F)(F)F)C(=O)c1ccc(=O)[nH]c1`, -10.8%.
For `Cc1ccc(N2CCC3(CCN(C(=O)c4ccnnc4)CC3)CC2)nn1` the value was -6.21%; for `CCOC(=O)CCNC(=O)N1CCOC(Cc2cccc(OC)c2)C1` (centres undefined), 53.7%; for `CCc1nnc(Nc2cccc(C3CCN(CCO)CC3)n2)s1`, 55.7%.
As for `CCc1cnc(CN(C)C2CCN(CC(=O)Nc3cc(C)on3)C2)o1` (centres undefined), the INHIBITION was -32%.
To `COc1ccncc1NCc1ccsc1` belongs 71.3%; to `Cc1cc(NCCCC(F)(F)F)n2nc(C)cc2n1`, 42.3%.
To `Cn1c(CN2CCCC(N3CCNC3=O)C2)cc(=O)n(C)c1=O` (centres undefined) belongs 31.4%; to `Cn1nnc2c1CCN(S(C)(=O)=O)C2COCC1CC1` (centres undefined), 57.1%; to `CN(C)c1ncc(-c2cccc(F)c2)c(C2CNCCO2)n1` (centres undefined), 8.72%.
